# Source: PubChem BioAssay (National Center for Advancing Translational Sciences (NCATS))
# Rows were chosen to be rich in hits. Some 19% of all compounds tested hit in one or more screens of this group.
# DT40 TDP1 CPT – growth inhibition of DT40 Tdp1-/-;hTDP1 cells with camptothecin (screen for TDP1 inhibitors); chicken DT40 Tdp1-/-;hTDP1 cells + 20 nM CPT, ATP luminescence, 48 h; Potency, µM (top dose mostly 46.2 µM), without a hit: top-dose activity change, negative = growth inhibition, usual class: inhibitors; 420,000 tested, 12% active; AID 686979; also: nearly all actives have a fitted effect of over 55% in size
#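 Chicken DT40 Tdp1-/- cells stably complemented with human TDP1 were seeded at 400 cells/well in medium containing 20 nM camptothecin, exposed to pin-transferred compounds, and grown at 37 °C for at least 48 hr. Viability was read as ATP luminescence.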
# DT40 TDP1 no CPT – qHTS for Inhibitors of human tyrosyl-DNA phosphodiesterase 1 (TDP1): qHTS in cells in absence of CPT; DT40 Tdp1-/- hTDP1 cells, no CPT, ATP luminescence, 48 h; Potency, µM (top dose mostly 46.2 µM), for the others: top-dose activity change, negative = growth inhibition, actives largely listed as inhibitors; 420,000 tested, 15% active; AID 686978, 2013; also: nearly all actives have a fitted effect of over 55% in size
#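 Camptothecin absent (DMSO only). Human TDP1-complemented DT40 knockout cells, 400 cells/well, 37 °C for minimum 48 hr; ATP measured via CellTiter-Glo, 30 min dark incubation, luminescence.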
# KB-V1 MDR tox – kills drug-selected multidrug resistant KB-V1 cells | Potency, µM (titrated, usually from 46.1 µM), usual class: cytotoxic | 400,000 tested, 3.4% active | KB-V1 MDR cells viability, CellTiter-Glo, 72 h; also: nearly all actives have a fitted effect of over 60% in size
#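 KB-V1 MDR subline cells in DMEM (phenol-red free, 10% FBS) exposed to compounds in qHTS concentration series for 72 h at 37 degrees C. Viability read by CellTiter-Glo luminescence; concentration-effect curves fitted after normalization and correction.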
# HT1080NT lethal – kills 2HG-producing HT-1080-NT fibrosarcoma cells. AID 686970. HT-1080-NT fibrosarcoma viability, CellTiter-Glo ATP luminescence, 48 h. 360,000 tested, 1.6% active. Potency, µM (series often up to 46.1 µM), inactives show at the highest dose activity, negative = less viability, most hits filed as cytotoxic;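 also: NT is the 2HG producing partner of a matched IDH1 knockdown line; 0% = DMSO-treated cells and -100% = media-only wells without cells; nearly all actives have a fitted effect of over 55% in size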
#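 Viability of the 2HG-overproducing fibrosarcoma line after 48 hours of compound exposure at 37 degrees C was determined by luminescence with CellTiter-Glo, and concentration-effect curves were then fitted and categorized.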
# KB-3-1 cytotox – KB-3-1 parental cell cytotoxicity. KB-3-1 viability, CellTiter-Glo ATP luminescence, 72 h. Potency, µM (titrated, usually from 46.1 µM), usual class: cytotoxic. 400,000 tested, 1.4% active. AID 1347075; also: nearly all actives have a fitted effect of over 60% in size
#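 72 h, 37 °C compound treatment of KB-3-1 parental cells; CellTiter-Glo added, 10 min, luminescence read. Data corrected against DMSO-only plates and normalized before curve fitting.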
# HT1080 IDH1KD tx – HT-1080 IDH1 knockdown cell toxicity (counter line); Potency, µM (highest dose often 46.1 µM), inactives show top-dose activity, negative = toxicity, most hits filed as cytotoxic; HT-1080 IDH1 knockdown viability, ATP luminescence, 48 h; 360,000 tested, 2% active;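 also: 0% = DMSO wells and -100% = cell-free medium wells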
#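 After a 2 h attachment period, IDH1KD HT-1080 cells took pin-transferred compound for 48 h at 37 °C; ATP-based luminescence after 10 min room-temperature reagent incubation reported viability.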
# Starred values were filed as active, the others as inactive; i = inactive; ? = inconclusive; / = not tested or not shown; ! = not active in a repeat. Calls follow the shape of the dose curve; as a rule, active = well fitted curve in the direction sought with a large enough effect; inconclusive = small, poorly fitted or top-dose-only effect, or another doubt; inactive = no such curve, though single readings can be large; an effect the other way counts as inactive or inconclusive. Unless noted, % is scaled to controls: 0 for no effect and ±100 for the full control effect; potency is read from the fitted curve at half-maximal effect.
SMILES,DT40 TDP1 CPT,DT40 TDP1 no CPT,KB-V1 MDR tox,HT1080NT lethal,KB-3-1 cytotox,HT1080 IDH1KD tx
Nc1cc(C(F)(F)F)ccc1Nc1ccccc1,6%,?,i,8%,i,9%
O=C(Nc1ccc2c(c1)OCO2)C1Cc2c(-c3ccncc3)ccnc2O1 (stereo unspecified),-16%,?,i,22%,i,9%
CN(C)c1ccc(/C=C2\C=Cc3ccccc32)cc1Cl,?,?,?,/,i,/
COc1c(C(=O)Nc2ccc(Cc3ccncc3)cc2)ccc2ccccc12,?,23µM*,2.9µM*,-10%,13µM*,-21%
N#C/C(=C(/O)CCl)c1nc2ccccc2[nH]1,2.6µM*,5.2µM*,23µM*,?,?,?
N#Cc1cccc(NC(=O)NCCc2c[nH]c3ccccc23)c1,-17%,-27%,i,5%,i,17%
CC(C)(C)c1cc(O)c(C(C)(C)C)cc1O,11µM*!,12µM*!,/,/,/,/
CCN(CC)C(=O)c1cccc(-c2csc(C(O)c3ccc(F)c(F)c3)n2)c1 (stereo unspecified),23µM*,?,i,?,i,?
O=C1c2ccccc2C(O)N1c1cccnc1 (stereo unspecified),18%,-2%,i,16%,i,2%
Cc1ccc(C(OCC(O)CNCc2ccc(F)cc2)c2ccccc2)cc1 (stereo unspecified),15µM*,16µM*,i,-23%,?,-15%
COC(=O)c1ccc2nc(C3CCCCC3)c(Cc3cccc(Cl)c3)n2c1,?,16µM*,i,?,i,?
CCCCC(=O)N/N=C/c1ccc(N2CCOCC2)c([N+](=O)[O-])c1,-9%,-6%,i,2%,i,-12%
COc1ccccc1Nc1nc(N)nc(CSc2nc(C)cc(C)n2)n1,32%,-12%,13µM*,-1%,?,0%
COc1ccc(-c2nc(SCCOc3cc(C)ccc3C(C)C)n3[nH]c(=O)cc3n2)cc1,?,18µM*,i,/,i,/
COc1cccc(CN2C(=O)CN(C3CCCCC3)C(=O)C2c2ccc(OC)c(OC)c2)c1 (stereo unspecified),?,?,i,/,i,/
COc1ccccc1-c1nc2c3ccccc3nc(=S)n2[nH]1,?,-30%,i,1%,i,-9%
CCOC(=O)C1=C(CN2CCN(CC)CC2)NC(=O)NC1c1ccc(Cl)cc1 (stereo unspecified),?,23µM*,i,/,i,/
COc1ccc(N2CCN(C(=O)c3cccc(S(=O)(=O)N4CCc5ccccc54)c3)CC2)cc1,?,15µM*,i,-15%,i,-21%
CC(=O)Nc1ccc(S(=O)(=O)N2CCN(c3nc(NC4CCCC4)c4ccccc4n3)CC2)cc1,?,?,?,18µM*,?,?
Cc1ccc(CNn2cn[nH]c2=S)cc1,-2%,-23%,i,3%,i,2%
CC(=O)c1cccc(N(CC(=O)NC2CCCCC2)C(=O)CNC(=O)c2cccs2)c1,-11%,-2%,i,-17%,i,4%
CCN1CCOC(=O)C1CC(=O)Nc1cc(C)ccc1OC (stereo unspecified),5.2µM*,2.6µM*,?,/,i,/
N#Cc1ccc(Nc2nc(-c3ccc(O)cc3O)cs2)cc1C(F)(F)F,13µM*,10µM*,?,?,?,?
COc1cccc(NC(=O)C2(C)CCN2Cc2ccc3ccccc3c2)c1 (stereo unspecified),?,?,i,?,i,?
C[C@@H](O)CNC(=O)c1[nH]cnc1C(=O)Nc1ccc(CNC(=O)OC(C)(C)C)cc1,?,?,i,-7%,i,-7%
SMILES,DT40 TDP1 CPT,DT40 TDP1 no CPT,KB-V1 MDR tox,HT1080NT lethal,KB-3-1 cytotox,HT1080 IDH1KD tx
CC(C)(C)NC(=O)NC(=O)CN1CCN(c2cccc(Cl)c2)CC1,?,?,i,8%,i,-22%
Cc1cc(=O)[nH]c(SCc2nnc(-c3ccccc3)o2)n1,-11%,-13%,i,11%,i,27%
NC(=O)N=Nc1c(O)[nH]c2ccc([N+](=O)[O-])cc12,4%,10%,i,0%,i,1%
CCOc1ccccc1NC(=O)CCc1c(C)nc2c(c(C)nn2-c2ccccc2)c1C,16µM*,16µM*,i,/,i,/
CC1CC(C)CN(C(=O)c2cc3cc(Br)cc(Br)c3o2)C1 (stereo unspecified),-2%,?,?,-3%,?,-3%
Cc1ccc(Cl)cc1N1CCN(C(=O)CCn2c(=O)c3cccn3c3cccnc32)CC1,9.2µM*,6.5µM*,/,/,/,/
Cc1onc(-c2ccccc2)c1C(=O)N1CCN(c2ccccc2)CC1,?,?,?,4%,i,5%
O=C(c1ccccn1)N1CCN(c2ccc(C(F)(F)F)cn2)CC1,-30%,?,16µM*,-16%,i,-4%
c1ccc(-c2cn(-c3ccccc3)c3[n+]2CCCS3)cc1,3.3µM*,3.7µM*,i,?,?,?
CSc1nnc2c3ccccc3c3ccccc3c2n1,15µM*,18µM*,i,-2%,i,-3%
CCN(CC)CCOC(=O)c1ccc(NC(=O)c2cn(-c3ccccc3)nc2-c2cccs2)cc1,?,21µM*,i,21µM*,i,?
Cc1ccc(C(=O)COc2ccccc2C(=O)Nc2ccccc2)cc1,?,?,?,1%,i,4%
O=C(COC(=O)c1n[nH]c2ccccc12)NC(=O)NC1CCCC1,?,-23%,i,-5%,i,-8%
CCNc1ncc2nc(C)c(=O)n(Cc3cccs3)c2n1,-4%,-23%,/,/,/,/
CCOC(=O)[C@H]1[C@H]2COc3ccc(C)cc3[C@@H]2N2C(=O)CN(Cc3ccccc3)C(=O)[C@@]12C,?,?,i,9%,i,8%
CCCN(Cc1nnc(-c2ccccc2Cl)o1)C(=O)COc1ccc(Cl)cc1,?,?,4.1µM*,5%,i,2%
CCCCC1(c2ccc(F)cc2)NC(=O)N(CC(=O)Nc2ccc(N3CCOCC3)cc2)C1=O (stereo unspecified),-29%,7%,i,-8%,?,-18%
